Compound activity deposited in PubChem by Broad Institute.
ID4 SMM: binders of human ID4 protein; P47928; small molecule microarray, Flag-ID4 binding, fluorescence F/B; calls only; 31,000 compounds, 1.2% hits; call rule not given here;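 also: a binder raises fluorescence above local background on the spot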
Target sequence (P47928 whole entry, looked up): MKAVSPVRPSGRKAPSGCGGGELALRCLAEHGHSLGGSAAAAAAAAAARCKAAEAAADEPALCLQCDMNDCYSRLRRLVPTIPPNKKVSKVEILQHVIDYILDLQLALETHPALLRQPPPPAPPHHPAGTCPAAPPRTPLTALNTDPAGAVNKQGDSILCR
p53 PUMA act: mutant p53 pathway reactivation; SW480 PUMA-promoter luciferase; activation, % at 9.98 µM; 28,000 compounds, 1.5% hits; AID 624151; in the data active = activation above about 52%
* = called active by the depositor; i = inactive; / = no result given; + = active, no number. A selection: hits, their analogues and other compounds. The true share with any hit is near 2.2%.

SMILES	ID4 SMM	p53 PUMA act
CSc1nc(N)nc(SCC(=O)Nc2ccc(Cl)cc2)c1C#N	i	27
c1ccc(-c2nsc(NC3Cc4ccccc4C3)n2)cc1	i	109*
Cc1ccc(NC(=O)COc2ccccc2Cl)c([N+](=O)[O-])c1	i	60*
O=C(N[C@@H]1CC[C@@H](CC(=O)N2CCN(c3ccccc3)CC2)O[C@@H]1CO)c1ccncc1	i	/
C[C@@H]1CCCCO[C@H](CN(C)C(=O)CCCN(C)C)[C@@H](C)CN([C@H](C)CO)C(=O)c2cc(NS(=O)(=O)c3ccccc3)ccc2O1	i	5
CCCCC/C=C\C/C=C\C/C=C\CCCCCCC(=O)O	+	12
C[C@@H]1CN([C@H](C)CO)C(=O)c2cc(NC(=O)CCCN(C)C)ccc2O[C@@H]1CN(C)C(=O)Nc1ccccc1	+	9
Cn1nnnc1SCC(=O)Nc1ccc(I)cc1	i	78*
CCOCCCNc1nc2c([nH]1)c(=O)n(C)c(=O)n2C	i	-6
CC(CO)(CO)NC(=O)NC1CCCCC1	i	-7
COC(=O)COc1cccc(NC(=O)c2ccc(Cl)c(Cl)c2)c1	i	10
COC(=O)c1nnc(Nc2ccc(Oc3ccccc3)cc2)c2ccccc12	i	-18
Cc1ccc(NC(=O)c2ccco2)c(NC(=O)CCN2C(=O)c3ccccc3C2=O)c1	i	-12
O=C(COc1ccc(Cl)cc1CO)Nc1ccc(F)cc1	i	69*
COc1ccccc1CC(=O)Nc1ccc(-c2noc(-c3ccc(Cl)cc3)n2)cc1	i	7
C[C@@H]1CN([C@H](C)CO)C(=O)c2cccc(NC(=O)c3ccncc3)c2O[C@@H]1CN(C)Cc1ccc(C(=O)O)cc1	i	-5
C[C@@H]1CN([C@@H](C)CO)C(=O)c2cc(NC(=O)c3ccncc3)ccc2O[C@@H](C)CCCCO[C@@H]1CN(C)C(=O)Nc1ccccc1	i	4
CCc1ccc(CCC(=O)Nc2ccc(C)c(C)c2)o1	i	71*
COC(=O)c1c(NC(=O)Nc2ccc(Cl)c(Cl)c2)sc2c1C(C(=O)OC)CC2 (stereo not given)	i	30
O=C(COc1ccc([N+](=O)[O-])cc1)Nc1ccc2oc(-c3cccc(Br)c3)nc2c1	i	3
CCCn1nnnc1NC(=O)COc1ccc(Cl)c(C)c1	i	-11
COC(=O)CN(c1cccc(Cl)c1)S(=O)(=O)c1ccc(Cl)cc1	i	-1
C[C@H](CO)N1C[C@H](C)[C@@H](CN(C)C(=O)Nc2ccc(C(F)(F)F)cc2)Oc2ccc(NC(=O)Nc3ccccc3)cc2C1=O	i	-1
C[C@@H]1CN([C@@H](C)CO)C(=O)c2cc(NC(=O)Nc3ccccc3)ccc2O[C@@H]1CN(C)C(=O)Nc1ccccc1	i	24
COC(=O)Nc1sc2c(c1C(=O)NCc1ccco1)CCC2	i	2
SMILES	ID4 SMM	p53 PUMA act
CO[C@@H]1CN(C)C(=O)c2ccc(NC(C)=O)cc2OC[C@@H](C)N(Cc2ccccn2)C[C@H]1C	i	/
Cc1ccc(-c2cnc3c(c2)C(=O)N([C@@H](C)CO)C[C@@H](C)[C@@H](CN(C)CC2CCOCC2)O3)cc1	i	/
CC(C)(C)c1ccc(OCC(=O)Nc2ncn[nH]2)c(Br)c1	i	47
Cc1ccc(-c2nc3ccccc3c(=O)n2CCCn2ccnc2)cc1	i	10
CCC(Sc1nc(C)cc(C)n1)C(=O)Nc1ccc(-c2nc3ccc(C)cc3s2)cc1 (stereo not given)	i	85*
C[C@@H]1CCCCO[C@@H](CN(C)C(=O)c2ccccc2)[C@@H](C)CN([C@H](C)CO)C(=O)c2cc(NS(=O)(=O)c3cn(C)cn3)ccc2O1	i	-3
CNC[C@H]1Oc2ccc(NC(=O)Nc3c(C)noc3C)cc2CC(=O)N([C@@H](C)CO)C[C@@H]1C	i	8
C[C@@H]1CN([C@H](C)CO)C(=O)c2c(c3ccccc3n2C)-c2ccccc2CO[C@H]1CN(C)C(=O)[C@H](Cc1ccccc1)N(C)C	/	-4
O=C(CSc1nnc(-c2ccco2)o1)Nc1cccc2ccccc12	i	9
O=C(CSc1ccc(Cl)cc1)Nc1cccc(-c2nnc(-c3ccco3)o2)c1	i	122*
COc1ccc(CNc2nc3ccccc3n2C)c(O)c1	i	142*
CS(=O)(=O)Nc1ccc(C(=O)NCc2cccnc2)cc1	i	8
CNC[C@@H]1Oc2ccc(NS(=O)(=O)c3ccc(Cl)cc3)cc2CC(=O)N([C@H](C)CO)C[C@@H]1C	i	10
COc1ccccc1NC(=O)COc1ccc(Br)cc1CO	i	37
